This is one part of a sample in which hits are shown more often than they occur.
RBX1-CUL1 inh: inhibitors of human ROC1-CUL1 ubiquitin ligase activity; in vitro K48 di-Ub FRET, acceptor:donor ratio, 45 min; inhibition, % at 10 µM; 0.6% of 140,000 active; AID 1347404; in the data active = inhibition above about 25%
Target sequence (P62877 whole entry, looked up): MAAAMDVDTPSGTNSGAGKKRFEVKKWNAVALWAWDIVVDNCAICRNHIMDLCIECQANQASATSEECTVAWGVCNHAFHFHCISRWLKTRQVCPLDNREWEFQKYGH
Target sequence (Q13616 whole entry, looked up): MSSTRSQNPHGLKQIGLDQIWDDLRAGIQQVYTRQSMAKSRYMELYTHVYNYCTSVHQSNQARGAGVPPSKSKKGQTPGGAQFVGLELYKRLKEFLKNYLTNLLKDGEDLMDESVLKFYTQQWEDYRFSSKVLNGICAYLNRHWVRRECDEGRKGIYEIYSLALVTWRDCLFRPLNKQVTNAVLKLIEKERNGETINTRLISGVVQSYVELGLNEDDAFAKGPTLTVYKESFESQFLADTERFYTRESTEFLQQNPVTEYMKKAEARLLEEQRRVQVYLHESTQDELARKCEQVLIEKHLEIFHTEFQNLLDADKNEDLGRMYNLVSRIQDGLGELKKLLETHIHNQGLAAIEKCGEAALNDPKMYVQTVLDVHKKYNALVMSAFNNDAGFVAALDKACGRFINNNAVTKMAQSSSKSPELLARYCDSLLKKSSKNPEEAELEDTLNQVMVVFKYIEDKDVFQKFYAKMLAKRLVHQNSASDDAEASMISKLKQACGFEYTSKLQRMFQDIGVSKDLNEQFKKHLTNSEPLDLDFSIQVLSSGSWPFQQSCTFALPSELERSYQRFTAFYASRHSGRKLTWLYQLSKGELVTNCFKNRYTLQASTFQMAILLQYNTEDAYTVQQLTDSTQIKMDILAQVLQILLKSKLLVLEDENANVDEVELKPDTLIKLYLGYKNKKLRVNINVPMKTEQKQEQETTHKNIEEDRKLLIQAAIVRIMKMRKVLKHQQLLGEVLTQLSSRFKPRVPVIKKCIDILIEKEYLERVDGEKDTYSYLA
The depositor's hits bear a star.

SMILES	RBX1-CUL1 inh
CC(=O)/C(C#N)=C/c1ccc(C#N)o1	3
O=C(CCC1CCCN(C(=O)CN2CCCCC2)C1)N1CCN(c2ccccn2)CC1 (stereo not given)	3
O=S(=O)(Nc1cc(Sc2nnnn2-c2ccccc2)c(O)c2ccccc12)c1ccccc1	5
COc1cc(NC(=O)CN(C)S(=O)(=O)c2ccc3[nH]c4c(c3c2)CCCC4)cc(OC)c1OC	2
O=C(CCc1ccncc1)N1CCCC(CCc2ccc(F)c(F)c2)C1 (stereo not given)	7
O=S(=O)(Nc1cc(Sc2ncn[nH]2)c(O)c2ccccc12)c1ccc2ccccc2c1	84*
CN1CCCC2(CCN(C(=O)Cc3ccc4c(c3)OCO4)C2)C1=O (stereo not given)	1
CN(C(=O)c1ccsc1)C(Cc1ccccc1)C1CCN(C(=O)/C=C/c2ccccc2)CC1 (stereo not given)	0
O=C(CN1CCc2ccccc21)NC1CCCCCC1	-5
COC(C(=O)NCc1cc(=O)[nH]cn1)(c1ccccc1)C(F)(F)F (stereo not given)	11
Cc1ccc(-n2c(-c3ccccc3)cc(/C=C3\C(=O)NC(=S)N(c4ccc(C)c(C)c4)C3=O)c2-c2ccccc2)cc1	5
Oc1ccc(NCc2cc(Cl)ccc2OCc2ccccc2F)cc1	30*
O=C1C2C3C=CC(C3)C2C(=O)N1/N=C/c1ccc(O)cc1 (stereo not given)	6
O=C(O)COc1ccc(/C=C2\SC(=S)N(c3cccc(Cl)c3)C2=O)cc1	4
O=C(C1CC1)N1CCN(c2ccccn2)CC1	3
COC(=O)c1ccc([C@@H]2Nc3c(OC)ccc(C)c3[C@@H]3C=CC[C@@H]32)cc1	4
CCNCc1cccc(Oc2nnnn2-c2ccccc2)c1	-3
Clc1ccccc1C1NCCS1 (stereo not given)	31*
COc1ccc(/C=C2/C(=N)N3N=C(C(F)(F)F)SC3=NC2=O)c(OC)c1OC	6
O=[N+]([O-])c1ccc(N=Cc2cc3c(cc2[N+](=O)[O-])OCO3)c(Br)c1	7
COc1cccc(/C=C2\C(=O)N(c3ccc(S(N)(=O)=O)cc3)N=C2C)c1	97*
CC1=NC2=NC(=O)/C(=C/c3ccc(Br)cc3)N2C(=O)C1	79*
O=C1Oc2ccccc2C(=O)C1Sc1ccc(Cl)cc1 (stereo not given)	-1
COC(=O)C1C(=N)OC2=C(C(=O)CC(C)(C)C2)C1c1ccccc1 (stereo not given)	-10
Fc1c(F)c(F)c2nc3c(cc2c1F)c(-c1ccccc1)nn3-c1ccccc1	3
SMILES	RBX1-CUL1 inh
CCOc1ccc(NC(=S)NCCCO)cc1	8
O=C1SC(SCc2ccccc2Cl)=N/C1=C\C=C\c1ccco1	88*
CCCc1c(C(=O)N2CCOCC2)nnn1-c1ccc(Cl)cc1	5
CC1NC(=O)N(c2ccccc2)C1=O (stereo not given)	-6
O=C(O)CC(C(=O)O)c1ccccc1O (stereo not given)	-5
CCOC(=O)c1cc(-c2ccc(/C=C(\C#N)c3nc4ccc(C)cc4[nH]3)o2)ccc1Cl	-4
COC(=O)C(NC(C)=O)(Nc1nc2ccccc2s1)C(F)(F)F (stereo not given)	0
CC(=O)N=C1C(=O)c2c(NC(C)=O)cccc2C(=O)C1Br (stereo not given)	60*
CC(C)(CC(=O)Nc1scc(-c2cccs2)c1C(=O)O)CC(=O)Nc1scc(-c2cccs2)c1C(=O)O	-3
COCCOc1ccc(C(=O)N(C)c2ccccc2)cc1	4
O=C1NN(c2ccc(I)cc2)C(=O)/C1=C/c1ccc(Cl)cc1	59*
CCc1nn(CCCC(=O)N2CCN(c3cc(Cl)ccc3C)CC2)c(=O)c2cc3occc3n12	-4
O=C1NC(=S)N(c2ccccc2)C(=O)/C1=C/c1cc([N+](=O)[O-])c(O)cc1O	94*
COc1cc(/C=C2\SC(NC(C)=O)=NC2=O)cc2sc(=O)oc12	4
COC(=O)c1cc(Br)ccc1Cl	4
COc1ccccc1N(CC(=O)Nc1cccc2ccccc12)S(C)(=O)=O	2
Cc1c(C(=O)Nc2ccccc2)nnn1-c1ccccc1	1
Cc1[nH][nH]c(=O)c1C(c1ccccc1I)c1c(C)[nH][nH]c1=O	-5
Cc1ccc(NC(=O)c2c(N)sc3c2CCCCC3)c(C)c1	65*
COC(=O)Cc1[nH]nc2c1C(c1ccc(OC)c(OC)c1)C(C#N)C(=N)O2 (stereo not given)	5
CCOC(=O)c1nc(-c2ccccc2)n(C)c1C	-10
Cc1cccc(OCCOc2c(Cl)cc(Cl)cc2/C=C2\C(=O)NN(c3ccccc3)C2=O)c1	98*
Cn1cc(C2C(c3ccccc3)=NN=C(c3ccc(Cl)cc3)N2O)c2ccccc21 (stereo not given)	2
NCCNc1nc(-c2cccc(Br)c2)nnc1-c1ccccc1	54*
Nn1c(Cc2n[nH]c(=S)n2N)n[nH]c1=S	-2
SMILES	RBX1-CUL1 inh
COC(=O)c1cc(NC(=O)Cc2cccs2)cc(C(=O)OC)c1	56*
COc1cccc(C(=S)NCS(=O)(=O)c2ccc(C)cc2)c1	-5
COC(=O)c1cc(Br)cc(O)c1O	83*
CC1=C(SCc2ccccc2)C(=O)c2ccccc2C1=O	37*
COc1ccc(S(=O)(=O)Nc2ccc(-c3cn4ccsc4n3)cc2)cc1C	4
Cc1cc(=O)cc(-c2ccccc2)o1	-1
COc1ccc(Cl)cc1/C=C1\C(=O)NC(=S)N(c2ccc(C)cc2C)C1=O	1
O=C(NC1c2ccccc2CSc2ccccc21)OC1CCCC1 (stereo not given)	-2
Ic1ccc(-n2cccc2)cc1	0
Cc1ccc(C(=O)c2coc3c2cc(O)c2ccccc23)cc1	-8
CC(C)CNC(=O)c1ccc(Cl)cc1	1
CCN(CC)c1ccc(/C=C2/N=C(c3ccc(OC)c(OC)c3)OC2=O)cc1	21
CCOC(=O)c1ccccc1NC(=O)c1cccc(C(=O)Nc2ccccc2C(=O)OCC)n1	-6
Cc1ccc(/C=C/C(=O)O)o1	35*
Cc1cccc(-n2c(SCC(=O)Nc3ccc(Br)cc3F)nc3sc4c(c3c2=O)CCCC4)c1	8
O=C(CN1CCN(c2cc(Cl)cc3ncccc23)CC1)c1ccc(O)c(O)c1	84*
CCCCCCCCCCCCCCCCCCOc1ccc(/C=C/C(=O)O)cc1I	5
Cc1nc2ncnn2c(C)c1CCC(=O)N1CCC2(CCCN(CC3CC3)C2)C1 (stereo not given)	7
Cc1ccc(S(=O)(=O)Nc2cc(Sc3nc4ccccc4s3)c(O)c3ccccc23)cc1	10
COc1ccc(N2C(=O)/C(=C/c3cccn3C(C)(C)C)C(=O)NC2=S)cc1	16
Clc1ccccc1-c1nnc2sc(-c3cccs3)nn12	0
Cc1ccc(N2C(=O)NC(=O)/C(=C\c3cccs3)C2=O)cc1C	-8
CCOc1ccc(/C=C/C(=O)C2=CC(Br)=CCC(=NC)C2=O)cc1	8
COc1ccc(/C=C2\SC(=S)N(C3CCCCC3)C2=O)cc1O	-5
O=C(Nc1cccc(Cl)c1)Nc1ccccc1C(=O)O	2
SMILES	RBX1-CUL1 inh
C/C(=C1/C(=O)N(c2nc3ccccc3s2)N=C1C(F)(F)F)N1CCN(c2ccc([N+](=O)[O-])cc2)CC1	4
O=C(CCc1nnc(C2CCCCC2)o1)NCCc1cccs1	-2
COc1cc(OC)c(OC)cc1/C=C1\C(=O)NC(=S)N(c2ccc(F)cc2)C1=O	6
COc1ccccc1C(=O)O/N=C1/C(=O)N(C)c2ccccc21	1
Fc1ccc(-c2cc(-c3ccccc3)nc(-n3cccn3)n2)cc1	-2
Cc1ccc(N2C(=O)C(NC(=O)C(C)(C)C)(C(F)(F)F)C3=C2CC(C)(C)CC3=O)cc1 (stereo not given)	4
